The results in this text go back to article PMC4552634, “A New Set of Chemical Starting Points with Plasmodium falciparum Transmission-Blocking Potential for Antimalarial Drug Discovery” (PLoS ONE, 2015).

The experiment deals with P. falciparum stage V gametocytes. On the set-up: BacTiter-Glo ATP luminescence viability of purified stage V gametocytes in 384-well plates, per cent inhibition versus DMSO. To be noted: 48 h, 5 µM, inhibitor.

Where two headings read alike, the source gives them in different places. Among all 13,000 compounds or so, about 3,200 (25%) showed an effect of 50% or more. Some of the results follow.

What is called % Inhibition is the relative decrease from the control value, in per cent. As to `Nc1ccnc(N2CCC(CCOc3ccnc4cc(Cl)ccc34)CC2)c1` [TCMDC-141365], the “% Inhibition” value came out at -42.39%. Consider `CN1CCN(c2cccc(-c3nnc(-c4ccc(OCC(=O)NCc5cccc(C(F)(F)F)c5)c([N+](=O)[O-])c4)o3)c2)CC1` [TCMDC-134941], for which the “% Inhibition” value is -68.92%. Still for that read-out and setting: then `O=c1cc(NCCNCc2cccc(-c3ccccc3)c2)[nH]c2ccccc12` [TCMDC-139376], with 20.69%; and `Nc1nccc2ccc(-c3ccc(OCc4ccccc4)cc3)cc12` [TCMDC-133423], with 12.93%.

As to `COc1ccc(Cl)cc1N1CCN(CCCNC(=O)c2ccc(-c3nc4ccc(C(F)(F)F)cc4[nH]3)c(C)c2)CC1` [TCMDC-140121], the “% Inhibition” value was determined as -20.72%. As for `CCc1ccc2c(c1O)CCN(C)C2Cc1ccccc1Cl` (stereo not drawn) [TCMDC-137165], the “% Inhibition” value came out at 18.04%. On to `CCN(CCCN1CCCCC1)c1cc(C)nc(Nc2ccc(C)c(F)c2)n1` [TCMDC-132437], for which the “% Inhibition” value is reported as 25.13%. Same read-out and setting: the value for `Cc1cc(Nc2ccccc2)nc(Nc2ccccc2)n1` [TCMDC-124214] was 11.37%; that for `CN1CCN(c2ccnc3ccc(NC(=O)Nc4ccc(Cl)cc4)cc23)CC1` [TCMDC-139322] was 28.3%; that for `CN1CCN(CC(=O)Nc2ccc(-c3cccc(-c4nc5ccc(C(F)(F)F)cc5[nH]4)c3)cc2)CC1` [TCMDC-136981] was 72.32%.

For `CCN1CCC(N(CCCCCCCCc2ccc(C(F)(F)F)cc2)C(=O)Cn2c(CCc3cccc(F)c3F)cc(=O)c3ccccc32)CC1` [TCMDC-141376], the “% Inhibition” value came out at 107.2%. `CCN(CC)CCCC(C)Nc1ccnc2cc(C#N)ccc12` (stereo not drawn) [TCMDC-138027]: the “% Inhibition” value is -9.256%. The same measure, in the same setting: then `Cc1[nH]c2cc(F)ccc2c1C1=CCN(CCCCC2(C)C(=O)Nc3ccccc32)CC1` (stereo not drawn) [TCMDC-141003], with -43.4%; and `Cc1cccc(Cn2c(C(N)=O)nn(-c3ccc([N+](=O)[O-])cc3C#N)c2=S)c1` [TCMDC-134720], with 78.61%. Same read-out and setting: the value for `CC(C)COc1ccc(Cl)cc1Cc1ccc(-c2nc3c(F)c(F)ccc3[nH]2)o1` [TCMDC-136562] was 72.75%. For `COc1ccc2nccc([C@@H](O)CN3CCC(NCCOc4ccc(F)cc4F)CC3)c2c1` [TCMDC-140645], the “% Inhibition” value stood at 94.72%.

Turning to `COc1ccc(CNCCCCCCNCc2ccc(OC)c3ccccc23)c2ccccc12` [TCMDC-137631], the “% Inhibition” value amounted to 111.4%. Same read-out and setting: then `COc1ccc(C(F)(F)F)cc1N1CCN(CCCCNC(=O)c2ccc(NC(=O)c3ccc(Cl)cc3)cc2)CC1` [TCMDC-138258], with -21.85%; and `CCNc1cc(C(=O)N[C@@H](Cc2ccccc2)[C@H](O)CN[C@@H](C)c2ccccc2)cc(N2CCCC2=O)c1` [TCMDC-138823], with 8.317%. Same read-out and setting: the value for `COc1ccc2c(ccc3c2ncc2c(=O)n(-c4ccccc4)[nH]c23)c1` [TCMDC-142015] was 8.903%; that for `COc1ccc(CNC2CCN(C)CC2)cc1-c1ccc(S(=O)(=O)NCCc2ccccn2)cc1` [TCMDC-132246] was 50.8%.

In the case of `CN(C)C(CNC(=O)c1cc(-c2ccncc2)c(-c2ccc(NC(=O)Nc3cccc(Cl)c3)cc2)o1)c1ccccc1` (stereo not drawn) [TCMDC-135781], the “% Inhibition” value came to -15.22%. The same measure, in the same setting: then `Cc1ccc(NC(=O)Nc2ccc(Cn3ncc(N4CCCNCC4)c(Cl)c3=O)cc2)cc1` [TCMDC-133332], with 5.468%; and `COc1ccc(NC(=O)N2CCCN(CCCCCNC(=O)/C=C/c3ccc(Cl)cc3)CC2)cc1Cl` [TCMDC-136103], with -49.97%; and `Cn1nc(-c2ccc(NC(=O)Nc3cc(C(F)(F)F)ccc3F)cc2)c2cnc(NCCCCN3CCCC3)nc21` [TCMDC-141585], with 81.15%. On to `Clc1ccc(-c2csc3ncnc(Cl)c23)cc1` [TCMDC-123811], for which the “% Inhibition” value was 48.01%. Still for that read-out and setting: the value for `Oc1cccc(-c2nc(-c3ccccc3)c(-c3ccc4oc5ccc(-c6[nH]c(-c7cccc(O)c7)nc6-c6ccccc6)cc5c4c3)[nH]2)c1` [TCMDC-124223] was 14.59%.

Take `CN1CCN(CCCN(Cc2ccc(-c3cccc(CNC4CCCC4)c3)cc2)C(=O)/C=C/c2ccccc2)CC1` [TCMDC-140547]: the “% Inhibition” value was 114.1%.

With `CC[C@H]1CN(Cc2cccc(O)c2)CC[C@H]1CCCc1ccnc2ccc(O)cc12` [TCMDC-140337], the “% Inhibition” value is on record as 3.253%. Consider `O=C(C=Cc1ccccc1C(F)(F)F)NC1CCC(CN2CCC(c3c[nH]c4ccccc34)CC2)CC1` (stereo not drawn) [TCMDC-139903], for which the “% Inhibition” value (% Inhibition) is 54.81%. The same measure, in the same setting: the value for `O=C(/C=C/c1ccccc1O)NC1CCC(CN2CCC(c3c[nH]c4ccccc34)CC2)CC1` (stereo not drawn) [TCMDC-139720] was 84.95%; that for `O=C(/C=C/c1ccccc1O)NC1CCC(CN2CCC(c3c[nH]c4ccccc34)CC2)CC1` (stereo not drawn) [TCMDC-139705] was 20.65%; that for `O=C(/C=C/c1ccccc1Cl)NC1CCC(CN2CCC(c3c[nH]c4ccccc34)CC2)CC1` (stereo not drawn) [TCMDC-139714] was 34.23%. Same read-out and setting: the value for `O=C(C=Cc1ccccc1C(F)(F)F)NC1CCC(CN2CCC(c3c[nH]c4ccccc34)CC2)CC1` (stereo not drawn) [TCMDC-139915] was 18.99%; that for `O=C(C=Cc1cccc(Cl)c1Cl)NC1CCC(CN2CCC(c3c[nH]c4ccccc34)CC2)CC1` (stereo not drawn) [TCMDC-139920] was -3.877%; that for `O=C(C=Cc1ccccc1Br)NC1CCC(CN2CCC(c3c[nH]c4ccccc34)CC2)CC1` (stereo not drawn) [TCMDC-139917] was 13.62%. The same measure, in the same setting: the value for `O=C(/C=C/c1ccccc1Cl)NC1CCC(CN2CCC(c3c[nH]c4ccccc34)CC2)CC1` (stereo not drawn) [TCMDC-139699] was 83.67%; that for `O=C(C=Cc1ccccc1Br)NC1CCC(CN2CCC(c3c[nH]c4ccccc34)CC2)CC1` (stereo not drawn) [TCMDC-139905] was 19.58%.

In the case of `CC(=O)Nc1cccc(CNCc2ccc(-c3cnc(N4CCCC(C)(C)C4)nc3)cc2)c1` [TCMDC-133549], the “% Inhibition” value is -38.45%. Same read-out and setting: then `CN(C)CCN(Cc1ccccc1)c1ccc([N+](=O)[O-])cc1C(F)(F)F` [TCMDC-135372], with 16.64%; and `COc1ccc(NC(=O)/C=C/c2ccc(-c3ccccc3)cc2)cc1N1CCN(C)CC1` [TCMDC-138979], with -7.206%; and `Fc1cccc(Nc2nc(NCCc3ccc(Cl)cc3)nc(Nc3cccc(F)c3)n2)c1` [TCMDC-135141], with 40.3%.
